# In PubChem BioAssay (NCATS):
# Inconclusive results are not listed. Where a call stands in place of a potency, no number is given. Values without a mark were called inactive. Calls of active or inactive are those of the source. Calls come from the whole dose curve; as a rule, active = well fitted curve in the direction sought with a large enough effect; inconclusive = small, poorly fitted or top-dose-only effect, or another doubt; inactive = no such curve, though single readings can be large; an effect the other way counts as inactive or inconclusive.
# Tests used:
# [1] = qHTS to identify inhibitors of the type 1 interferon - major histocompatibility complex class I in skeletal muscle: primary screen against the NCATS Mechanism Interrogation Plate v5.0 (MIPE) Libary (AID 1347411); note: nearly all actives have a fitted effect of over 65% in size; note: potency is the fitted concentration of half-maximal effect
# Outline: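 Luminescence from HiBiT-tagged endogenous HLA-B*08:01 served as the MHC class I read-out. CRISPR-engineered C25cl48 human myoblasts received 4.0 ng/ml IFN-beta plus compound for 24 hrs, with an 11-point, 1:3 series topping at 46 uM final.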
# [2] = molecular target: Calcium and integrin-binding protein 1 (Homo sapiens) (UniProt Q99828); test: Primary qHTS for Identification of Calcium Integrin Binding Protein 1 (CIB1) Competitor (AID 1508620);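 note: GST tagged CIB1 binding a fluorescein labelled alphaIIb integrin peptide tracer; top concentration of the series differs between compounds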
# Outline: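 Fluorescence polarization competition: CIB1-GST (1 uM final) preincubated with compound 15 min at room temperature, then FITC-labeled alphaIIb peptide (100 nM final) added for another 15 min. Polarization read at Ex 480/Em 540.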
# [3] = molecular target: Calcium and integrin-binding protein 1 (Homo sapiens) (UniProt Q99828); test: Confirmatory qHTS for Identification of Calcium Integrin Binding Protein 1 (CIB1) Competitor (AID 1508617); note: nearly all actives have a fitted effect of over 65% in size; note: potency is the fitted concentration of half-maximal effect
# Outline: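 Compounds at up to 114 uM final met 1 uM GST-tagged CIB1 for 15 min at room temperature (HEPES pH 7.4, 5 mM CaCl2). FITC-labelled alphaIIb peptide, 100 nM, added; polarization read after 15 min more.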
# [4] = molecular target: Protein phosphatase 1D (Homo sapiens) (UniProt O15297); test: RapidFire Mass Spectrometry qHTS Assay for Modulators of WT P53-Induced Phosphatase 1 (WIP1) (AID 1347424);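 note: amount of dephosphorylated VEPPL-S-QETFS peptide product formed by WIP1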; note: potency is the fitted concentration of half-maximal effect
# Outline: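 WIP1 (10 nM final) was preincubated 1 h at room temperature with compounds in Tris-HCl pH 7.5, 30 mM MgCl2, TCEP, EGTA, BSA; 2 uM VEPPL-pS-QETFS phosphopeptide was added for 5 min, quenched with formic acid, and dephosphorylated product quantified by RapidFire MS.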
# [5] = Primary qHTS for inhibitors of La Crosse Virus (LACV) - induced cell death in SH-SY5Y cells (AID 1508616);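 note: top concentration of the series differs between compounds; higher means more rescue of cells from virus-induced death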
# Outline: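 Protection against LACV-induced cell death is scored in SH-SY5Y cells exposed to compounds and virus (0.01 MOI) for 6 days. Data normalized to virus-infected DMSO wells and virus-free DMSO wells.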
# [6] = molecular target: Protein phosphatase 1D (Homo sapiens) (UniProt O15297); test: Rhodamine-PBP qHTS Assay for Modulators of WT P53-Induced Phosphatase 1 (WIP1) (AID 1347425)
# Outline: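 The read-out is the change in Rhodamine-PBP fluorescence (f1 - f0, ex 525/em 598 nm) as Pi is released, read each minute for 11 min. Final reaction: 5 nM WIP1, 10 uM phosphopeptide VEPPL-pS-QETFS, 10 uM Rh-PBP, 50 mM Tris-HCl pH 7.5, 30 mM MgCl2. Compound was preincubated with enzyme for 1 hour at room temperature.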
# Chain of Calcium and integrin-binding protein 1 (Homo sapiens) (Q99828 whole entry, looked up): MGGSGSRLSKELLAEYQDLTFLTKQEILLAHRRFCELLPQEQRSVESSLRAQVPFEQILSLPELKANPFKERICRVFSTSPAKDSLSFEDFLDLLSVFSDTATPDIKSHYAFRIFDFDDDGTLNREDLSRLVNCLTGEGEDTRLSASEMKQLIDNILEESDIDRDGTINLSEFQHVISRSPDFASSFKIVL
# Chain of Protein phosphatase 1D (Homo sapiens) (O15297 whole entry, looked up): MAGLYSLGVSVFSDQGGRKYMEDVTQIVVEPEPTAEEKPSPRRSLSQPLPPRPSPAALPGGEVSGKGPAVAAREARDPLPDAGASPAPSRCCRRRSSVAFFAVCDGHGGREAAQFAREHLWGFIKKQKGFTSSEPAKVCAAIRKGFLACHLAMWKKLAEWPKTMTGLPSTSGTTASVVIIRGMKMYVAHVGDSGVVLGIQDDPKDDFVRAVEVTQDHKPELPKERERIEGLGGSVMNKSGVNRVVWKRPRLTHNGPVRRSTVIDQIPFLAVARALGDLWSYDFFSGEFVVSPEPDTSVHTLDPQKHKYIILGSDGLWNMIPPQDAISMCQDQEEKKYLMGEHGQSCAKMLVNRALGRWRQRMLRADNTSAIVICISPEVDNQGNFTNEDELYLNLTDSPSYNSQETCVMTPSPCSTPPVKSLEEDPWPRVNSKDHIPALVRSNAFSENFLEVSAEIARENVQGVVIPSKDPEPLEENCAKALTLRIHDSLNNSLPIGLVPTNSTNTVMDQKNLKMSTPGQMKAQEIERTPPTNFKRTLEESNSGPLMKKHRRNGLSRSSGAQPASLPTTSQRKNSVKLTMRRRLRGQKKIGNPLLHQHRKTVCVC
smiles,measurement,setting,value
C[C@@H](Oc1cc(-c2cnn(C3CCNCC3)c2)cnc1N)c1c(Cl)ccc(F)c1Cl,Potency,[1],14.7 µM (active)
same,outcome,[2],inactive
O=C(NCCCNc1nc(Nc2cccc(NC(=O)N3CCCC3)c2)ncc1I)c1cccs1,Potency,[1],inactive
same,outcome,[2],inactive
O=C(c1cncc(Br)c1)N1CCC(N2CCCC2)CC1,Potency,[1],inactive
same,outcome,[2],inactive
Cn1cc(-c2[nH]c3cc(NC(=O)[C@H](N)C4CCCCC4)cc4c3c2C=NNC4=O)cn1,Potency,[3],50.1 µM (active)
Cc1cc(Nc2nc(N[C@@H](C)c3ccc(F)cc3)c(C#N)cc2F)n[nH]1,Potency,[1],2.08 µM (active)
same,outcome,[2],inactive
CC(C)(C)c1cc(NC(=O)Nc2ccc(-c3cn4c(n3)sc3cc(OCCN5CCOCC5)ccc34)cc2)no1,Potency,[1],inactive
same,outcome,[2],inactive
CCCn1c(=O)c2[nH]c(-c3cnn(Cc4cccc(C(F)(F)F)c4)c3)nc2n(CC)c1=O,Potency,[1],inactive
same,outcome,[2],inactive
O=C(NCCS(=O)(=O)c1ccc(C(F)(F)F)cn1)c1ccc(Cl)cc1,Potency,[1],inactive
same,outcome,[2],inactive
COc1ccc2c(OCc3nnc4ccc(-c5ccccc5)nn34)ccnc2c1,Potency,[1],inactive
same,outcome,[2],inactive
COC(=O)C[C@](O)(CCCC(C)(C)O)C(=O)O[C@@H]1C(OC)=C[C@]23CCCN2CCc2cc4c(cc2[C@H]13)OCO4,Potency,[1],0.093 µM (active)
same,outcome,[2],inactive
CCCNC(=O)Nc1ccc(Oc2ncnc3cc(OC)c(OC)cc23)cc1Cl,Potency,[1],inactive
same,outcome,[2],inactive
CC(C)C[C@H](NC(=O)CNC(=O)c1cc(Cl)ccc1Cl)B(O)O,Potency,[1],0.104 µM (active)
same,outcome,[2],inactive
Nc1nc(Nc2ccc(S(N)(=O)=O)cc2)nn1C(=O)c1c(F)cccc1F,Potency,[1],4.15 µM (active)
same,outcome,[2],inactive
CC[C@@H]1C(=O)N(C)c2cnc(Nc3ccc(C(=O)NC4CCC(N5CCN(CC6CC6)CC5)CC4)cc3OC)nc2N1C(C)C (stereo partly specified),Potency,[1],6.58 µM (active)
same,outcome,[2],inactive
Cc1cc(CN2CCN(c3c(Br)cnc4nc(-c5ccc(N6CCN(C)CC6)cc5)[nH]c34)CC2)no1,Potency,[1],6.58 µM (active)
same,outcome,[2],inactive
c1nc2nc(Nc3ccc(N4CCOCC4)cc3)nc(NC3CCCCC3)c2[nH]1,Potency,[1],2.94 µM (active)
same,outcome,[2],inactive
CC(C)c1ccc(Cn2ccc3c4c(N)nc(NC5CC5)nc4ccc32)cc1,Potency,[1],4.66 µM (active)
same,outcome,[2],inactive
C[C@]12CC[C@H](O)CC1=CCC1C2CC[C@]2(C)C(n3cnc4ccccc43)=CCC12 (stereo partly specified),Potency,[1],inactive
same,outcome,[2],inactive
CNC(=O)c1cc(Oc2ccc(NC(=O)Nc3cc(C(C)(C)C)nn3-c3ccc4ncccc4c3)c(F)c2)ccn1,Potency,[1],8.29 µM (active)
same,outcome,[2],inactive
Cc1ccc(CN2CCNCC2)cc1NC(=O)CNc1ccc(F)c(F)c1,Potency,[1],inactive
same,outcome,[2],inactive
COc1cc(C(=O)NS(=O)(=O)c2ccccc2C)ccc1Cc1cn(C)c2ccc(NC(=O)OC3CCCC3)cc12,Potency,[4],15.8 µM (active)
same,outcome,[5],inactive
O=C(Nc1ncc(-c2cc(C(F)F)nn2-c2c(Cl)cccc2Cl)s1)C1CC1,outcome,[2],inactive
Cc1c(NC(=O)OC[C@@H]2COCCN2)cn2ncnc(Nc3ccc4c(cnn4Cc4cccc(F)c4)c3)c12,Potency,[1],inactive
same,outcome,[2],inactive
Cc1coc2c1C(=O)C(=O)c1c-2ccc2c1CCCC2(C)C,Potency,[3],39.8 µM (active)
same,outcome,[2],inactive
O=C1CCC[C@@H]2[C@H]3CCC[N+]4([O-])CCC[C@@H](CN12)[C@@H]34 (stereo partly specified),Potency,[1],inactive
same,outcome,[2],inactive
CC(C)(O)CCc1ccc(OCc2cc(-c3cccc(OC(F)F)c3)c3ncccc3c2)cc1,Potency,[3],inactive
CCS(=O)(=O)c1cccc(-c2cc(C(=O)NC3CCN(C)CC3)c(C)c3[nH]c4ncc(C)cc4c23)c1,Potency,[1],1.86 µM (active)
same,outcome,[2],inactive
COc1cc2nccc(Oc3ccc(NC(=O)C4(C(=O)Nc5ccc(F)cc5)CC4)cc3)c2cc1OC,Potency,[1],8.29 µM (active)
same,outcome,[2],inactive
O=c1[nH]c(=O)n(C2CCCO2)cc1F (stereo unspecified),Potency,[1],inactive
same,outcome,[2],inactive
C[C@@]12O[C@@H](C[C@]1(O)CO)n1c3ccccc3c3c4c(c5c6ccccc6n2c5c31)CNC4=O,Potency,[1],0.739 µM (active)
same,outcome,[2],inactive
COC(=O)C1=C(C)NC(C)=C(C(=O)OCCN2CCN(C(c3ccccc3)c3ccccc3)CC2)C1c1cccc([N+](=O)[O-])c1 (stereo unspecified),Potency,[4],inactive
same,outcome,[6],inactive
same,outcome,[5],inactive
same,outcome,[2],inactive
CC(C)c1cc(-c2n[nH]c(=O)n2-c2ccc3c(ccn3C)c2)c(O)cc1O,Potency,[1],0.0262 µM (active)
same,outcome,[2],inactive
C=CC(=O)Nc1cccc(Oc2nc(Nc3ccc(N4CCN(C)CC4)cc3)ncc2Cl)c1,Potency,[1],16.5 µM (active)
same,outcome,[2],inactive
Cn1cncc1[C@@](N)(c1ccc(Cl)cc1)c1ccc2c(c1)c(-c1cccc(Cl)c1)cc(=O)n2C,outcome,[2],inactive
